Compound activity as filed in PubChem BioAssay.
Cruzain Triton = inhibitors of Trypanosoma cruzi cruzain with detergent. purified cruzain, Z-FR-AMC fluorescence, 0.01% Triton. Potency, µM, usual class: inhibitors. 200,000 tested, 0.43% active. AID 1478; note: nearly all actives have a fitted effect of over 40% in size
Target sequence (P25779 123-467 limits assumed): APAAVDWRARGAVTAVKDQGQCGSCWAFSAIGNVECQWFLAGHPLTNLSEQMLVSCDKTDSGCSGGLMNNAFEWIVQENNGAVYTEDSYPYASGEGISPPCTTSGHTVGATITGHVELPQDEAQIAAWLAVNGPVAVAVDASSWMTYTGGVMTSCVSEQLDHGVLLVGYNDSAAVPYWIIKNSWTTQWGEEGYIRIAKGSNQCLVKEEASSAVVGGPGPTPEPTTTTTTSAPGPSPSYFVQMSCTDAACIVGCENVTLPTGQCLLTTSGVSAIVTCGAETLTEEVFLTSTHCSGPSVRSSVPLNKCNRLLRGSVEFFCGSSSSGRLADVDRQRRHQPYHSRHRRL
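Cruzain (1.5 nM) preincubated 15 min at RT with compound in 100 mM sodium acetate pH 5.5, 5 mM DTT, 0.01% Triton X-100. Reaction started with 2 uM Z-FR-AMC; AMC fluorescence (ex 360/em 450 nm) change over 60 s gave rate.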
Cruzain noTriton = inhibitors of Trypanosoma cruzi cruzain without detergent | P25779 | purified cruzain, Z-FR-AMC fluorescence, no detergent | Potency, µM, hits mostly inhibitors | 200,000 tested, 2.3% active; note: nearly all actives have a fitted effect of over 40% in size
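Purified cruzain at 1.5 nM, pre-incubated 15 min with compound at room temperature in 100 mM sodium acetate pH 5.5, 5 mM DTT, 0.00005% Triton X-100. Reaction started with 2 uM Z-FR-AMC; AMC fluorescence increase over 60 s gives rate.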
Of the large screens only hits and unclear results are named; the others gave an inactive call. Only some compounds are listed: those with a hit (about 2.6% of all), similar ones and a draw of the others. Calls come from the whole dose curve; as a rule, active = well fitted curve in the direction sought with a large enough effect; inconclusive = small, poorly fitted or top-dose-only effect, or another doubt; inactive = no such curve, though single readings can be large; an effect the other way counts as inactive or inconclusive.

CC(C)C(=O)Nc1cccc(C(=O)Nc2nnc(CC(C)(C)C)s2)c1	none
O=C(CNC(=O)c1ccco1)OC(C(=O)c1ccccc1)c1ccccc1 (configuration not stated)	Cruzain Triton 6.3µM, Cruzain noTriton 7.9µM
O=C(O)C(=Cc1ccc(-c2ccccc2)cc1)C(=O)O	none
COc1ccc(Oc2ncc3nc(-c4cccs4)c(=O)n(Cc4cccs4)c3n2)cc1	Cruzain noTriton 7.9µM
O=C(Cn1c(=O)n(Cc2ccco2)c(=O)c2c3c(sc21)CCCC3)Nc1ccccc1	Cruzain noTriton 25µM
CCn1c(NC(=O)C2CCCCC2)nc2ccccc21	none
CCc1ccc2c(c1)c(=O)c(C(=O)c1ccc(C)cc1)cn2CC(=O)Nc1ccc2c(c1)OCCO2	none
Cc1cccc(C(=O)Nc2cccc(C(=O)OCc3cc(=O)n4nc(C(C)C)sc4n3)c2)c1	none
Cc1[nH]c2ccccc2c1/C=N/Nc1ccc([N+](=O)[O-])cc1S(=O)(=O)Nc1ccc(Cl)cc1	Cruzain noTriton 5µM
O=C(NCc1ccccc1Cl)c1cc2c(s1)-c1ccccc1SC2	Cruzain noTriton 25.1µM
O=C(COC(=O)/C=C/c1ccccc1[N+](=O)[O-])Nc1ccc(OC(F)F)cc1	none
CCOc1ccc(S(=O)(=O)N2CCc3ccccc3C2)cc1	none
Cc1ccc2cc(CN(Cc3ccc4c(c3)OCO4)Cc3nnnn3Cc3ccco3)c(=O)[nH]c2c1	none
CCc1ccc(S(=O)(=O)NCCc2cn3ccccc3n2)s1	none
CCCCOC(=O)c1ccc(NC(=O)/C(C#N)=C/c2ccc(-c3ccccc3)o2)cc1	Cruzain noTriton 25µM
O=C(Oc1oc(-c2ccco2)nc1C=Nc1ccccc1)c1ccco1	Cruzain Triton 14µM, Cruzain noTriton 16µM
CC(C)(C)Nc1nc(N2CCCC2)nc(N2CCCC2)n1	none
CC(=O)c1ccc(NC(=O)COC(=O)CCC(=O)c2cccs2)cc1	none
CN(C)CC(CN(C)C)c1ccccn1	none
COc1ccccc1NC(=O)Cn1nnc(C(=O)NCc2cccs2)c1N	none
COc1ccc(N2CCN(Cc3cc(=O)oc4ccc(C)cc34)CC2)cc1	Cruzain noTriton inconclusive
COc1ccc(NC(=O)Cn2nnc(C(=O)Nc3ccc(C)c(F)c3)c2N)cc1Cl	none
O=C(Nc1cccc(-c2nc3cc(Cl)ccc3o2)c1)c1ccc(F)cc1	none
Cc1c(-c2nsc(NC(=O)c3ccccc3)n2)nnn1-c1ccc(C(F)(F)F)c(Cl)c1	Cruzain noTriton 20µM
NNc1nnc(-c2ccccc2)c(-c2ccccc2)n1	none
Brc1ccc(-c2ccc(/C=N/Nc3nncc(-c4ccccc4)n3)o2)cc1	none
CN(C)C(=O)c1ccc(-c2cc(NCc3ccccc3)ncn2)cc1	none
CC(=O)c1cccc(NC(=O)c2cc(-c3ccc4c(c3)OCCO4)on2)c1	none
COc1ccc(NC(=O)[C@@H]2[C@@H]3C(=O)N(C4CCCCC4)C(=O)[C@@H]3C3c4ccccc4C=CN32)cc1 (some centres not stated)	Cruzain noTriton 16µM
COc1ccc(CNc2nc(-c3c(C)noc3C)nc3ccccc23)c(OC)c1	none
C=CCn1c(=N)c(C(=O)NCCCOC)cc2c(=O)n3cccc(C)c3nc21	Cruzain Triton 31.6µM, Cruzain noTriton inconclusive
COc1ccc(C)cc1-n1nnc(-c2nc(-c3ccccc3Cl)no2)c1N	Cruzain noTriton inconclusive
CC(C)C(=O)NCCc1nc2ccccc2n1CCOc1ccccc1	none
COC(=O)c1ccc(Sc2ccc(C)cc2)c(N)c1	none
Cc1ccc(-c2cc(-c3ccccc3)c3c(N)c(S(C)(=O)=O)sc3n2)cc1	Cruzain noTriton inconclusive
COc1ccc2cc(CN(CCc3ccccc3)Cc3nnnn3Cc3ccco3)c(=O)[nH]c2c1	none
O=C(/C=C/c1cccs1)Nc1ccc(N2CCOCC2)c(S(=O)(=O)Nc2cc(Cl)ccc2Cl)c1	Cruzain noTriton 5µM
CCOC(=O)CN(Cc1ccccc1)C(C(=O)NC1CCCCC1)c1ccccc1 (configuration not stated)	none
N#CC1=C(N)SC(N)=C(C#N)C1c1cccc(Oc2ccccc2)c1	Cruzain noTriton 25.1µM
CCCn1c(=O)c2ccccc2n2c(SCc3nc4ccccc4s3)nnc12	Cruzain noTriton 13µM
N#Cc1cccc(NC(=O)N2CC[C@@]3(CCCN(C(=O)c4cnccn4)C3)C2)c1	none
Brc1cccc(-c2nnc(SCc3nc4ccccc4[nH]3)o2)c1	Cruzain Triton 14.1µM, Cruzain noTriton 12.6µM
CCNc1ncc2nc(-c3ccc(Cl)cc3)c(=O)n(C)c2n1	none
CCOC(=O)c1c(C)[nH]c(C)c1S(=O)(=O)N(C)CC(=O)Nc1cc(Cl)ccc1OC	Cruzain noTriton inconclusive
Cc1ccc(CNC(=O)Cn2nc(C)n3cccc3c2=O)cc1	none
